# From PubChem BioAssay (NCATS)
# Inconclusive results are not listed. Entries that show only a call come without a potency. Active and inactive are the calls of the source. The call rests on the fitted dose curve; in most records, active means well fitted curve in the direction sought with a large enough effect; inconclusive means small, poorly fitted or top-dose-only effect, or another doubt; inactive means no such curve, though single readings can be large; an effect the other way counts as inactive or inconclusive.
# What was measured:
# [1] = qHTS of pediatric cancer cell lines to identify multiple opportunities for drug repurposing: Primary screen for Rh18 cells (AID 1347102); further: nearly all actives have a fitted effect of over 65% in size; further: potency means the concentration at half of the fitted maximal effect
# How it was run: (§1)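 Viability after 48 h compound treatment at 37C, 500-1,000 cells/well, read as ATP luminescence with CellTiter-Glo. Primary screens used 11-point (MIPE, 0.78 nM-46 µM) or 8-point (NPC, 0.59 nM-46 µM) final concentrations; follow-up screens used 11-point dilutions.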
# [2] = qHTS of pediatric cancer cell lines to identify multiple opportunities for drug repurposing: Primary screen for MG 63 (6-TG R) cells (AID 1347105); further: nearly all actives have a fitted effect of over 50% in size
# How it was run: (§2)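 Following a 5-hour attachment period, cells at 500-1,000/well received compounds and were cultured for 48 hours. CellTiter-Glo was added and luminescence read to estimate viable, metabolically active cells.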
# [3] = qHTS of pediatric cancer cell lines to identify multiple opportunities for drug repurposing: Primary screen for control Hh wild type fibroblast cells (AID 1347106);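 further: series mostly up to about 46 µM; a drop in luminescence marks cytotoxicity and a rise apparent proliferation; nearly all actives have a fitted effect of over 55% in size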
# How it was run: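 Cells (500-1,000/well) in growth media were settled 5 h at 37 degrees C, then given compounds for 48 h. Viability was read as CellTiter-Glo luminescence. Primary runs used MIPE at 11 points (0.78 nM-46 µM) and NPC at 8 points (0.59 nM-46 µM); follow-ups used 11 points.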
# [4] = qHTS of pediatric cancer cell lines to identify multiple opportunities for drug repurposing: Primary screen for Rh30 cells (AID 1347107); further: series mostly up to about 46 µM; nearly all actives have a fitted effect of over 75% in size
# How it was run: as §1
# [5] = qHTS of pediatric cancer cell lines to identify multiple opportunities for drug repurposing: Primary screen for Rh41 cells (AID 1347108);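 further: series mostly up to about 46 µM; luminescence drop marks cytotoxic hits; nearly all actives have a fitted effect of over 70% in size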
# How it was run: as §2
# [6] = qHTS of pediatric cancer cell lines to identify multiple opportunities for drug repurposing: Primary screen for OHS-50 cells (AID 1347103); further: nearly all actives have a fitted effect of over 40% in size; further: potency means the concentration at half of the fitted maximal effect
# How it was run: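 Cells (500-1,000/well) rested 5 h, then received compounds for 48 h; metabolically active cells were measured by CellTiter-Glo luminescence. Final concentrations spanned up to 46 µM (MIPE, 11-point) or 0.59 nM-46 µM (NPC, 8-point) in primary screens, 11-point in follow-ups.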
# [7] = qHTS of pediatric cancer cell lines to identify multiple opportunities for drug repurposing: Primary screen for RD cells (AID 1347104); further: nearly all actives have a fitted effect of over 55% in size; further: potency means the concentration at half of the fitted maximal effect
# How it was run: as §2
# [8] = qHTS of pediatric cancer cell lines to identify multiple opportunities for drug repurposing: Confirmatory screen for NB1643 cells (AID 1347109); further: nearly all actives have a fitted effect of over 45% in size
# How it was run: as §1
# [9] = qHTS of pediatric cancer cell lines to identify multiple opportunities for drug repurposing: Confirmatory screen for A673 cells (AID 1347110);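 further: cells exposed to compound for 48 h before the viability read; nearly all actives have a fitted effect of over 65% in size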
# How it was run: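 Concentration-response curves came straight from titrations: 11 points (0.78 nM to 46 µM) for MIPE and several concentrations (0.59 nM to 46 µM) for NPC in primary, 11 points in follow-up. Readout: ATP luminescence at 48 h.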
Compound,Potency [1],Potency [2],outcome [3],Potency [4],Potency [5],Potency [6],Potency [7],Potency [8],Potency [9]
NC(N)=N/N=C/c1c(Cl)cccc1Cl,inactive,inactive,inactive,inactive,inactive,–,–,–,–
CCN1CCC[C@H]1CNC(=O)c1c(O)c(Cl)cc(Cl)c1OC,inactive,–,inactive,inactive,inactive,inactive,inactive,–,–
CCC(=O)c1ccc2c(c1)N(CCCN(C)C)c1ccccc1S2,–,–,inactive,inactive,inactive,30.9 µM (active),–,–,–
CCCNC(C)C(=O)Nc1ccccc1C (stereo not drawn),inactive,–,inactive,inactive,inactive,inactive,inactive,–,–
COc1cc(C(=O)OCCCN2CCCN(CCCOC(=O)c3cc(OC)c(OC)c(OC)c3)CC2)cc(OC)c1OC,inactive,–,inactive,inactive,inactive,–,–,–,–
O=C(CCCN1CCC(O)(c2cccc(C(F)(F)F)c2)CC1)c1ccc(F)cc1,–,inactive,inactive,inactive,–,–,–,–,–
COCCOC(=O)C1=C(C)NC(C)=C(C(=O)OC(C)C)C1c1cccc([N+](=O)[O-])c1 (stereo not drawn),18.8 µM (active),–,inactive,–,–,24.6 µM (active),–,–,–
OC(CCN1CCCCC1)(c1ccccc1)C1CCCCC1 (stereo not drawn),inactive,inactive,inactive,inactive,inactive,–,–,–,–
COC(=O)C1=C(C)NC(C)=C(C(=O)OCCN(C)Cc2ccccc2)C1c1cccc([N+](=O)[O-])c1 (stereo not drawn),–,–,inactive,inactive,–,17.4 µM (active),–,–,–
c1cc(CN2CCCCC2)cc(OCCCNc2nc3ccccc3s2)c1,inactive,inactive,inactive,inactive,–,27.6 µM (active),–,–,–
CN(C)CCCN1c2ccccc2Sc2ccccc21,–,inactive,inactive,inactive,–,17.4 µM (active),–,–,–
COc1cc2c(cc1OC)-c1cc(=Nc3c(C)cc(C)cc3C)n(C)c(=O)n1CC2,inactive,–,inactive,inactive,–,21.9 µM (active),23.7 µM (active),–,–
COC(=O)C1=C(C)NC(C)=C(C(=O)OC(C)(C)CN(C)CCC(c2ccccc2)c2ccccc2)C1c1cccc([N+](=O)[O-])c1 (stereo not drawn),–,inactive,inactive,–,–,12.3 µM (active),–,–,–
CN1C[C@H](C(=O)N[C@]2(C)O[C@@]3(O)[C@@H]4CCCN4C(=O)[C@H](Cc4ccccc4)N3C2=O)C[C@@H]2c3cccc4[nH]cc(c34)C[C@H]21,–,–,inactive,inactive,inactive,–,inactive,inactive,inactive
CC(C)COCC(CN(Cc1ccccc1)c1ccccc1)N1CCCC1 (stereo not drawn),–,–,inactive,–,–,19.5 µM (active),26.6 µM (active),–,–
OCCN1CCN(CC/C=C2/c3ccccc3Sc3ccc(C(F)(F)F)cc32)CC1,–,–,inactive,inactive,inactive,24.6 µM (active),26.6 µM (active),–,–
NC(N)=NC(=O)Cc1c(Cl)cccc1Cl,inactive,inactive,inactive,inactive,inactive,–,inactive,–,–
Fc1ccc(C(c2ccc(F)cc2)N2CCN(C/C=C/c3ccccc3)CC2)cc1,inactive,inactive,inactive,inactive,inactive,17.4 µM (active),–,–,–
Cc1nc2ccccn2c(=O)c1CCN1CCC(C(=O)c2ccc(F)cc2)CC1,inactive,–,inactive,inactive,inactive,–,inactive,–,–
CC(=O)[C@@]1(O)CC[C@H]2[C@@H]3CCC4=CC(=O)CC[C@]4(C)[C@H]3CC[C@@]21C,inactive,inactive,inactive,inactive,inactive,–,inactive,–,–
CC(C)[N+](C)(CCOC(=O)C1c2ccccc2Oc2ccccc21)C(C)C,inactive,inactive,inactive,inactive,inactive,inactive,inactive,–,–
NC1=NCC2c3ccccc3Cc3ccccc3N12 (stereo not drawn),–,–,inactive,inactive,inactive,inactive,inactive,–,–
CNCCCN1c2ccccc2CCc2ccccc21,–,–,inactive,inactive,–,15.5 µM (active),–,–,–
